Measured values taken from PubChem BioAssay.
Activity calls are given as the source filed them. Unless noted, the rule behind the calls is not given here.

Key:
[1] = HepG2 liver cancer cell viability effects, profiling panel, resazurin fluorescence, 24 h, PK04 Diversity Set (AID 1172); settings: higher = more signal; note: test concentration not given here
[2] = basal S. cerevisiae growth modulation, no modifier, primary screen, OD600, strain BY4716, 24 h, basal condition (AID 1173); settings: OD600, 24 h, higher = more signal, called active from +8 up or from −8 down
[3] = MM1S myeloma cell viability, profiling panel, resazurin fluorescence, basal, 24 h, PK04 Diversity Set (AID 1174); settings: higher = more signal, called active from +8 up or from −8 down;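 note: MM1S multiple myeloma cell line; test concentration not given here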
[4] = target: Dihydroorotate dehydrogenase (quinone), mitochondrial (Plasmodium falciparum (isolate 3D7)) (UniProt Q08210); assay: PfDHODH enzyme inhibitors, primary screen, biochemical, C-terminal His tag, absorbance 600 nm (AID 1175); settings: DCIP absorbance 600 nm, higher = more signal, called active from +8 up or from −8 down;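 note: recombinant parasite enzyme with a five histidine tag at its C terminus; test concentration not given here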
[5] = P. aeruginosa biofilm formation inhibitors, primary screen, strain PAO1, LB-PBS medium, absorbance 600 nm (AID 1176); note: test concentration not given here; settings: P. aeruginosa PAO1 growth/biofilm, A600, 12 h; higher = more signal
[6] = S. cerevisiae RM11-1a growth modifiers, primary screen, strain RM11-1a, OD600, basal, 24 h (AID 1177); settings: OD600, 24 h, higher = more signal, called active from +8 up or from −8 down;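 note: cultures grown under basal conditions with no added stressor; test concentration not given here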
[7] = E. coli acrAB mutant growth effects, primary screen, E. coli filamentation inducers, strain DRC39, OD650, 24 h (AID 1178); settings: higher = more signal, called active from +8 up or from −8 down;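 note: growth measured as culture turbidity by optical density at 650 nm; test concentration not given here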
[8] = E. coli acrAB mutant growth effects, primary screen, E. coli filamentation inducers, strain DRC39, OD650, 48 h (AID 1179);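 note: screen aims at cell division blockers that make cells filament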; settings: E. coli DRC39 delta-acrAB growth, higher = more signal, called active from +8 up or from −8 down
[9] = RPMI8226 myeloma cell viability, profiling panel, resazurin fluorescence, basal, 24 h, PK04 Diversity Set (AID 1180); settings: higher = more signal;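 note: RPMI8826 multiple myeloma cell line at 5000 cells per well; test concentration not given here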
[10] = target: E3 ubiquitin-protein ligase XIAP (Homo sapiens) (UniProt P98170); assay: XIAP binders, primary screen, biophysical, small-molecule microarray, fluorescence 635 nm (AID 1181); settings: small-molecule microarray binding, higher = more signal;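 note: score merges 667 nm emission and signal to noise over triplicate slides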
Chain of E3 ubiquitin-protein ligase XIAP (Homo sapiens) (P98170 whole entry, looked up): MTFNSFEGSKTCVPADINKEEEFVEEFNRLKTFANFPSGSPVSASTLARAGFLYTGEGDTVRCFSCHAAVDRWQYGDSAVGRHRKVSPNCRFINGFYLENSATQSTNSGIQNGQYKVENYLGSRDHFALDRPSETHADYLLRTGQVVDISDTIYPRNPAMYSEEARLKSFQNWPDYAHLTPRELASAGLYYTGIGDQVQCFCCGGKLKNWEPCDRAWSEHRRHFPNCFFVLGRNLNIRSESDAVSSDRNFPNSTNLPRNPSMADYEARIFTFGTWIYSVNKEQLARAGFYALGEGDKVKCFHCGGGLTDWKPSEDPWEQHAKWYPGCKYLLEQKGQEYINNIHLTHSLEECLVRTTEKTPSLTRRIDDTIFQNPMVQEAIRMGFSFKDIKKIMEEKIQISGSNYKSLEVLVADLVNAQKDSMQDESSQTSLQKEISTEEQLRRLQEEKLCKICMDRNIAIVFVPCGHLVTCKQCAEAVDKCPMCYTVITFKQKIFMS

Chain of Dihydroorotate dehydrogenase (quinone), mitochondrial (Plasmodium falciparum (isolate 3D7)) (Q08210 whole entry, looked up): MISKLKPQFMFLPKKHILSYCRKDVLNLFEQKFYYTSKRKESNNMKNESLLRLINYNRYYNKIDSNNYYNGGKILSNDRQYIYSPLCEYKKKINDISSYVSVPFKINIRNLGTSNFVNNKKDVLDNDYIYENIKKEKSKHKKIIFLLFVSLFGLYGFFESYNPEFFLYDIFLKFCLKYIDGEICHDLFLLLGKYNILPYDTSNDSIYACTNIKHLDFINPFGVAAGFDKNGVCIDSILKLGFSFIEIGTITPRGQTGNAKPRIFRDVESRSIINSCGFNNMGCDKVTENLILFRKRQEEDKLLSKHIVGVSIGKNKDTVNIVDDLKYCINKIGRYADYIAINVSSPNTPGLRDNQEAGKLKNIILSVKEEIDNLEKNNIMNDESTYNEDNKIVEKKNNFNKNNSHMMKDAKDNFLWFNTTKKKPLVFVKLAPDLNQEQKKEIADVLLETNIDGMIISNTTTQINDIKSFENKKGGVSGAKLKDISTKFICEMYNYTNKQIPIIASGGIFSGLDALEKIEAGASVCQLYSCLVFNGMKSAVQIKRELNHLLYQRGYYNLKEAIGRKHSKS

Row | Compound | z-score [1] | z-score [2] | z-score [3] | composite z-score [4] | z-score [5] | z-score [6] | z-score [7] | z-score [8] | z-score [9] | composite z-score [10]
1 | CC1(C)[C@@H]2CC(C(O)C3C=CC4C(=O)N(c5ccccc5)C(=O)C4N3Nc3ccccc3F)=C[C@@H]1C2 (stereo not given in full) | 1.48 | -0.393 (inactive) | 0.941 (inactive) | 1.09 (inactive) | 0.16 (inactive) | -0.393 (inactive) | 0.018 (inactive) | 0.985 (inactive) | -1.19 | 0.18
2 | CC(C)c1ccc(NN2C(C(O)c3cccs3)C=CC3C(=O)N(c4ccccc4)C(=O)C32)cc1 (stereo not given) | -1.75 | -2.27 (inactive) | -1.73 (inactive) | 0.355 (inactive) | 0.835 (inactive) | 0.883 (inactive) | -0.649 (inactive) | -0.73 (inactive) | -1.14 | 0.44
3 | OCCCC1=CC(c2cccs2)N(Cc2cccc(OC(F)(F)F)c2)CC1 (stereo not given) | -0.505 | -4.17 (inactive) | -0.656 (inactive) | -1.3 (inactive) | -0.341 (inactive) | -0.54 (inactive) | 0.0886 (inactive) | -0.573 (inactive) | -0.175 | 0.282
4 | CO[C@H]1O[C@H](CO)[C@@H](OC(=O)Nc2cccc(F)c2)[C@H](OC(=O)Nc2ccc3c(c2)OCO3)[C@H]1OC(=O)Nc1ccc2c(c1)OCO2 | -0.252 | 1.55 (inactive) | -1.53 (inactive) | -0.222 (inactive) | 1.38 (inactive) | 1.48 (inactive) | 1.49 (inactive) | 0.378 (inactive) | -1.89 | 0.652
5 | C=CCNC(=O)[C@@H]1[C@H]2C(=O)O[C@H](c3ccccc3)[C@H](c3ccccc3)N2[C@H](c2ccc(O)cc2)[C@@]12C(=O)Nc1ccc(C#CCCO)cc12 | 0.917 | -0.599 (inactive) | 0.343 (inactive) | -0.489 (inactive) | -0.212 (inactive) | -0.769 (inactive) | 0.883 (inactive) | -0.582 (inactive) | 1.32 | -0.377
6 | CCOC(=O)C1=CCC(c2cccc(Cl)c2)O1 (stereo not given) | 0.482 | -4.22 (inactive) | 0.402 (inactive) | -0.863 (inactive) | 0.601 (inactive) | -1.6 (inactive) | 0.484 (inactive) | -0.16 (inactive) | -0.0798 | 0.19
7 | COc1ccc(C#Cc2ccc3c(c2)[C@]2(C(=O)N3)[C@H](C(=O)O)[C@H]3C(=O)O[C@H](c4ccccc4)[C@H](c4ccccc4)N3[C@@H]2c2ccc(OCCO)cc2)cc1 | -0.182 | 0.773 (inactive) | 0.586 (inactive) | -15.6 (active) | 3.6 (inactive) | 2.51 (inactive) | 0.851 (inactive) | 0.377 (inactive) | 0.431 | 0.0811
8 | CN1C(=O)C2C=CC(C(O)c3cccc4ccccc34)N(NC(=O)OC(C)(C)C)C2C1=O (stereo not given) | -1.12 | -3.8 (inactive) | -0.776 (inactive) | -0.878 (inactive) | 0.378 (inactive) | -0.0808 (inactive) | -0.555 (inactive) | -0.403 (inactive) | -0.693 | 0.156
9 | C[N+](C)(C)CCCC[C@@H]1NC(=O)[C@@H]2C[C@H](C(=O)NCCCCCNC(=O)CS)[C@H](c3cccc(OCCO)c3)N2C1=O | 0.839 | -0.385 (inactive) | 0.223 (inactive) | 1.09 (inactive) | -0.199 (inactive) | 0.342 (inactive) | 0.461 (inactive) | 0.983 (inactive) | 0.228 | -0.0562
10 | CO[C@H]1O[C@H](CO)[C@@H](OC(=O)c2ccc(Br)cc2)[C@@H]2OC(=O)[C@H](Cc3cccc(Br)c3)C/C=C/C[C@@H](Cc3cccc(Br)c3)C(=O)O[C@@H]12 | -0.673 | -0.611 (inactive) | -0.402 (inactive) | -0.71 (inactive) | 0.566 (inactive) | 0.393 (inactive) | 0.198 (inactive) | 0.188 (inactive) | -1.47 | -0.0663
11 | CC(C)(C)OC(=O)CC[C@]1(C(=O)N2CCCCC2)N=C(c2ccc(OCCCO)cc2)O[C@H]1c1ccccc1CN=[N+]=[N-] | -0.725 | -0.451 (inactive) | 0.0183 (inactive) | -0.625 (inactive) | 0.618 (inactive) | -0.391 (inactive) | 2.41 (inactive) | 2.39 (inactive) | -0.357 | 0.0346
12 | COC(=O)[C@@]1(Cc2ccccc2)[C@H]2c3cc(C(=O)N4CCCC4)n(Cc4ccc(OC(F)(F)F)cc4)c3C[C@H]2CN1C(=O)c1ccccc1 | -1.22 | 1.61 (inactive) | -2.46 (inactive) | 0.868 (inactive) | 0.632 (inactive) | 1.85 (inactive) | -1.22 (inactive) | -0.439 (inactive) | -2.62 | 0.131
13 | COCCOC(=O)N1C(=O)[C@@]2(c3cc(C#CCNC(N)=O)ccc31)[C@H](C(=O)N1CCCCCCC1)[C@H]1C(=O)O[C@H](c3ccccc3)[C@H](c3ccccc3)N1[C@@H]2c1ccc(OCCO)cc1 | -0.178 | 0.971 (inactive) | -0.237 (inactive) | -0.0134 (inactive) | 2.73 (inactive) | 1.59 (inactive) | -0.0272 (inactive) | 0.531 (inactive) | 0.176 | 0.0471
14 | C#CCOC(=O)N[C@H](C=CCCCC)c1ccccc1 | 0.063 | 0.578 (inactive) | -0.883 (inactive) | -0.837 (inactive) | 0.936 (inactive) | -0.0736 (inactive) | -0.467 (inactive) | -0.424 (inactive) | -0.137 | -0.0133
15 | C=CCOC(=O)[C@@H]1[C@H]2C(=O)O[C@H](c3ccccc3)[C@H](c3ccccc3)N2[C@H](c2ccc(OCCOC(=O)[C@H]3C[C@H]4C(=O)N[C@@H](Cc5ccccc5)C(=O)N4[C@H]3c3cccc(OCCO)c3)cc2)[C@@]12C(=O)Nc1ccc(I)cc12 | -0.208 | -0.215 (inactive) | -1.94 (inactive) | -3.73 (inactive) | 0.199 (inactive) | 2.13 (inactive) | -0.847 (inactive) | 0.573 (inactive) | -1.01 | -0.128
16 | C=CCC(OC(C)=O)[C@@H]1[C@@H](N(Cc2ccc(-c3ccccc3)cc2)C(=O)Cc2ccc(OC)cc2)c2cc(OCCCO)ccc2N1C(=O)c1ccc(-c2ccccc2)cc1 (stereo not given in full) | 0.192 | -1.13 (inactive) | 0.833 (inactive) | -0.0887 (inactive) | -0.24 (inactive) | -0.754 (inactive) | 1.57 (inactive) | 0.807 (inactive) | 0.989 | 0.233
17 | NC(=O)[C@H]1[C@@H]2C(=O)O[C@@H](c3ccccc3)[C@@H](c3ccccc3)N2[C@@H](c2ccc(O)cc2)[C@]12C(=O)Nc1ccc(C#CC3(O)CCCCCC3)cc12 | -0.518 | -0.475 (inactive) | 0.522 (inactive) | -0.885 (inactive) | 0.738 (inactive) | -0.323 (inactive) | 0.249 (inactive) | -0.815 (inactive) | 0.159 | -0.102
18 | CCOC(=O)C[C@H]1[C@H](OC(=O)c2cc3ccccc3oc2=O)[C@@H](NC(=O)c2ccc3ccccc3n2)c2cc(OCCCO)ccc2N1C(=O)c1ccc2ccccc2n1 | 0.165 | -0.535 (inactive) | 0.35 (inactive) | 0.315 (inactive) | -0.766 (inactive) | -0.361 (inactive) | 1.72 (inactive) | 0.627 (inactive) | -0.594 | 0.035
19 | CCCCC(=C=CC[C@H](O)c1ccccc1OCCO)C[C@H](O)c1ccccn1 | 0.973 | -1.8 (inactive) | 0.843 (inactive) | -1.36 (inactive) | 0.0235 (inactive) | 0.0401 (inactive) | 0.917 (inactive) | 0.726 (inactive) | 1.13 | 0.104
20 | COc1cc(C(O)C2C=CC3C(=O)N(C)C(=O)C3N2NC(=O)OC(C)(C)C)cc(OC)c1OC (stereo not given) | -1.22 | 1.74 (inactive) | -0.976 (inactive) | 0.0277 (inactive) | 0.847 (inactive) | 0.796 (inactive) | -1.01 (inactive) | -0.503 (inactive) | -1.24 | 0.085
21 | CCCC[C@H]1OB(O)C[C@H]2C1=C(COc1ccccc1)Cn1c(=O)n(-c3ccccc3)c(=O)n12 | -0.0243 | -6.02 (inactive) | -0.0638 (inactive) | -2.51 (inactive) | 0.294 (inactive) | 0.458 (inactive) | 0.232 (inactive) | 0.0306 (inactive) | -0.0851 | -0.327
22 | O=C1c2ccccc2[C@](Cc2ccccc2I)(C(=O)NC2CC2)[C@H](c2ccc(CO)cc2)N1Cc1ccccc1Cl | 0.197 | 0.504 (inactive) | -0.405 (inactive) | 0.37 (inactive) | 0.925 (inactive) | 1.9 (inactive) | 0.258 (inactive) | -0.507 (inactive) | -0.506 | 0.0432
23 | C=C(CCCC)/C(=C/C[C@@H](OC(=O)c1ccncc1)c1ccccc1OCCO)c1cc(C(=O)OC)ccc1OC | -0.16 | 0.0793 (inactive) | -1.38 (inactive) | -0.455 (inactive) | 0.506 (inactive) | 0.111 (inactive) | 0.275 (inactive) | 0.223 (inactive) | -0.94 | 0.057
24 | C=CC[C@]1(C(=O)N2CCOCC2)N=C(c2ccc(OCCCO)cc2)O[C@H]1c1ccccc1CN=[N+]=[N-] | -0.744 | -0.33 (inactive) | -0.574 (inactive) | 0.155 (inactive) | -0.497 (inactive) | 0.301 (inactive) | -0.186 (inactive) | 0.0726 (inactive) | -1.03 | 0.208
